Screening data deposited in PubChem BioAssay by National Center for Advancing Translational Sciences (NCATS).
The list is not random: actives were taken first. Their share in the collection is about 12%.
HP1b binding inh: inhibitors of HP1-beta chromodomain binding to methylated histone tails; AlphaScreen HP1-beta / biotin-H3K9me3 peptide binding; Potency, µM (highest dose often 114 µM), inactives show at the highest dose activity change, negative = inhibition, hits mostly inhibitors; AID 540317; hit rate 0.56% among 390,000; note: nearly all actives have a fitted effect of over 70% in size
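AlphaScreen: HP1-beta (50 nM) preformed 30 min with biotin-H3(1-18)K9me3 peptide (50 nM) in PBS pH 7.4, 0.01% Tween-20. Compound added for 30 min at RT, then streptavidin donor/nickel chelate acceptor beads (10 ug/mL) for 30 min.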
JMJD2A Tudor inh: inhibitors of human JMJD2A Tudor domain. O75164. AlphaScreen JMJD2A-Tudor / H3K4me3 peptide binding. Potency, µM (series often up to 114 µM), for inactives: top-dose activity change, negative = inhibition, usual class: inhibitors. hit rate 4.4% among 390,000; note: % is set by controls: 0 for no effect and ±100 for the full control effect; nearly all actives have a fitted effect of over 50% in size
BAZ2B inh: BAZ2B (human) inhibition; Q9UIF8; AlphaScreen BAZ2B-H3K14Ac peptide displacement; Potency, µM (titrated, usually from 114 µM), for the others: at the top dose activity change, negative = inhibition, most hits filed as inhibitors; hit rate 4.4% among 360,000; note: % is set by controls: 0 for no effect and ±100 for the full control effect; nearly all actives have a fitted effect of over 60% in size
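Inhibition is scored as reduced AlphaScreen emission. The BAZ2B/b-H3(5-23)K14Ac complex (50 nM each) in PBS pH 7.4, 0.01% Tween-20 meets compound (up to 110 uM) for 30 min at RT before bead addition.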
G9a block: inhibitors of human histone lysine methyltransferase G9a; Q96KQ7; G9a H3K9 monomethylation, AlphaScreen, 2 h; Potency, µM (highest dose often 102 µM), for the others: top-dose activity, negative = inhibition, most hits filed as inhibitors; hit rate 8.8% among 350,000; AID 504332; note: % is set by controls: 0 for no effect and ±100 for the full control effect; nearly all actives have a fitted effect of over 75% in size
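AlphaScreen detection with an anti-monomethyl H3K9 antibody quantified product after a 2 h room-temperature reaction containing 500 nM biotinylated H3K9 peptide, 20 µM SAM and 20 nM enzyme, which had been preincubated 15 min with compound.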
Sfp PPTase inh: blocks B. subtilis Sfp PPTase activity; Q9F4F7; Biochemical Sfp PPTase activity, qHTS; Potency, µM, without a hit: largest response in the series, negative = inhibition, most hits filed as inhibitors; hit rate 3.5% among 310,000; AID 1490;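 note: the enzyme is Sfp with the accession as filed and its product quenches rhodamine fluorescence; 0% = enzyme reaction without inhibitor and -100% = no enzyme wells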
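After 15 min at room temperature with compound, 15 nM Sfp received 5 uM rhodamine-CoA plus 12.5 uM BHQ-2-ybbR (50 mM Hepes pH 7.6, 10 mM MgCl2). Rate came from the fluorescence difference over 30 min, ex 525/em 598 nm.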
Starred values were filed as active, the others as inactive; ? = inconclusive; . = no result shown; [ ] = dose if it differs, or a comment. Calls come from the whole dose curve; as a rule, active = well fitted curve in the direction sought with a large enough effect; inconclusive = small, poorly fitted or top-dose-only effect, or another doubt; inactive = no such curve, though single readings can be large; an effect the other way counts as inactive or inconclusive. Potency is the fitted concentration of half-maximal effect.

SMILES | HP1b binding inh | JMJD2A Tudor inh | BAZ2B inh | G9a block | Sfp PPTase inh
COc1cccc(CNC(=O)CN(C)S(=O)(=O)c2ccc3[nH]c4c(c3c2)CCCC4)c1 | -2% | ? | -34% | 13µM* | .
Cc1noc(C)c1C(=O)N1CCC2(CC1)CN(c1ncccn1)C2 | . | . | . | -3%[12.7 µM] | 14%
COc1ccc(CC(=O)NCc2cn3ccsc3n2)cc1 | 39% | -26% | -3% | -19% | 0%
O=C1[C@H]2[C@H]3[C@H](O)[C@H](O)C/C(=N/OCc4ccccc4)[C@@H]3CC[C@@H]2C(=O)N1Cc1ccc2c(c1)OCO2 | . | . | . | . | 11%
O=C(c1cc2nc(-c3ccco3)cc(C(F)(F)F)n2n1)N1CCN(c2ccccc2)CC1 | 11% | -27% | ? | 45µM* | -15%
COc1ccc(-c2csc(NC(=O)Cc3ccccc3F)n2)cc1OC | -7% | ? | 40µM* | ? | -3%
CN(C)C(=O)Nc1ccc(Oc2ccc(Cl)cc2)cc1 | . | . | . | . | 9%
O=C(Nc1ccc(C(F)(F)F)cc1)c1ccc2ncsc2c1 | 28% | -1% | 2% | ? | 79µM*
CCCCC(=O)OC1=C(C(=O)c2ccccc2)N(CCC)S(=O)(=O)c2ccccc21 | 16% | -20% | -31% | -42%[59 µM] | .
O=C(NCc1ccc(F)cc1)c1ccc2c(c1)N(Cc1c(F)cccc1Cl)C(=O)CS2 | 18% | -16% | 1% | -4%[59 µM] | .
O=C(CSc1ccc2nnc(-c3ccncc3)n2n1)Nc1nccs1 | 32% | -11% | . | 50µM* | -14%
COc1ccc(NC(=O)CCS(=O)(=O)c2ccc(Br)s2)cc1 | -32% | -30% | ? | 18µM* | 13%
CCc1ccc(NC(=O)c2ccc(Cn3nc(N4CCN(c5ccccc5)CC4)ccc3=O)o2)cc1 | 2% | ? | 50µM* | ? | .
c1cc2c(cc1OCCNC1CCCC1)CCC2 | . | . | 56µM* | 22µM* | -24%
Cc1ccc(S(=O)(=O)N2CCCc3cc(NS(=O)(=O)c4ccc(F)cc4)ccc32)cc1 | 41% | -9% | -22% | -18%[59 µM] | .
Cc1ccc(C2C(C#N)=C(N)N(c3cccnc3)C3=C2C(=O)CCC3)s1 (configuration not stated) | 49% | -32% | ? | 40µM* | -7%
CCn1c(SCC(=O)O)nc2sc3c(c2c1=O)CCC3 | -2% | ? | 56µM* | 45µM* | 26%
O=C1CCc2cc(S(=O)(=O)Nc3ccccn3)ccc2N1 | . | -12% | . | . | .
O=c1c2c(nc3cc(-c4ccccc4Cl)[nH]n13)CCS2 | 26% | -17% | -6% | . | 22µM*
CN1CCc2nc3sc(C(=O)C45CC6CC(CC(C6)C4)C5)c(N)c3cc2C1 | -77% | -26% | ? | 2.2µM* | 16%
O=C(Cc1cccs1)N/N=C/c1ccco1 | 26% | 3% | 11% | -18% | 0%
COc1ccc(-c2cc3ccc(OCc4nn[nH]n4)cc3oc2=O)cc1OC | 60% | -17% | -6% | 45µM* | 26%
O=C(c1ccccc1)C1(c2ccccc2)OC1c1ccccc1 (configuration not stated) | 54%[57 µM] | 116% | . | . | .
Clc1ccc(CNc2ncnc3onc(-c4ccc(Cl)cc4)c23)cc1 | 73% | -2% | 7% | 50%[59 µM] | .
O=[N+]([O-])c1ccccc1C1Nc2cccc3cccc(c23)N1 | ? | 40µM* | 32µM* | 2.8µM* | 8.9µM*
SMILES | HP1b binding inh | JMJD2A Tudor inh | BAZ2B inh | G9a block | Sfp PPTase inh
O=C(N/N=C1/C(=O)c2cccc3cccc1c23)c1ccc(Cl)cc1 | -9% | 35µM* | 50µM* | ? | 45µM*
COc1cc(NC(=S)Nc2ccccn2)c(OC)cc1Cl | 47% | -6% | -16% | -34% | 1%
CCCc1cc(C(=O)Nc2sc(C)c(CC)c2C#N)no1 | 4% | 6% | 2% | 14%[59 µM] | 56µM*
COc1ccc([N+](=O)[O-])cc1NC(=S)Nc1ccccc1 | 9% | -22% | -9% | ? | ?
CCc1ccc(OCCOCC(O)CNC(C)CC)cc1 (configuration not stated) | 36% | -5% | -4% | ? | 5%
CCc1ccccc1NC(=O)c1ccc2c(O)c(S(=O)(=O)c3ccccc3)c(=O)[nH]c2c1 | 6% | 79µM* | ? | 16µM* | .
C[C@@H](C(=O)O)[C@H]1C[C@]1(C)[C@H](NC(=O)OCc1ccccc1)c1ccccc1 | 19% | -17% | -10% | 79µM* | 8%
CCC(CC)C(=O)NCc1ccc2c(c1)cc(C)n2C | 42% | -19% | -26% | 7%[12.7 µM] | 14%
Cc1ccc2nc(NC(=O)C3=NN(c4ccccc4)C(=O)CC3)sc2c1 | 24% | -18% | 3% | -26% | 1%
CCCCc1nn2c(=O)cc(COC(=O)c3ccc(NC(=O)c4ccccc4Cl)cc3)nc2s1 | 17% | -28% | -13% | 0%[59 µM] | .
c1ccc(-c2ccc(CN3CCSCC3)cc2)cc1 | ? | 20µM* | ? | . | ?
Cc1ccc(CNC(=O)CCc2c(C)nc3nc(C)nn3c2C)cc1 | 36% | -12% | 6% | 8%[59 µM] | .
CSc1nnc(C)c(/C=C/NOCc2ccc(Cl)cc2)n1 | -18% | ? | ? | 13µM* | 14%
CC(=O)c1ccc(NC(=O)C2=CC(c3ccc4c(c3)OCO4)=NS(=O)(=O)N2C)cc1 | 43% | 18% | -27% | -3%[59 µM] | 12%
O=C1/C(=C/c2ccco2)SC(=S)N1c1cccnc1 | 16µM* | 8.9µM* | 10µM* | . | 32µM*
O=C(O)CCCNc1cc(N2CCC3(CC2)OCCO3)c2noc3c2c1C(=O)c1ccccc1-3 | . | . | 14µM* | ? | -11%
